# Screening data: PubChem, Broad Institute
# NSD2 HMT inh = NSD2 histone methyltransferase inhibitors, primary screen, biochemical, AlphaScreen, single concentration, set 2 | Histone-lysine N-methyltransferase NSD2 (Homo sapiens), O96028 | NSD2 peptide methylation, 120 min | inhibition, % at 12.5 µM | hit rate 0.54% among 310,000 | AID 743445, 2014; in the data active = inhibition above about 50%
# N-glyco inh = increase of ERlucT glycosylation luciferase signal, primary screen, N-linked glycosylation inhibitor project, D54 ERlucT cells, luminescence, set 2. D54 ERlucT glycosylation luciferase reporter, 24 h; percent of 100 nM tunicamycin response. reporter increase, % at 12.5 µM. hit rate 0.23% among 360,000;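 active = mean luciferase reporter signal, scaled so untreated is 0 and the glycosylation-blocking control 100, at or above a set limit in every replicate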;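 note: luciferase carries N-glycosylation sites so blocking glycosylation raises the light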
# CDK5 p35 inh = inhibitors of human CDK5/p35 kinase, primary screen, biochemical, single concentration. Cyclin-dependent kinase 5 (Homo sapiens) + Cyclin-dependent kinase 5 activator 1 (Homo …. Recombinant CDK5/p35, ADP-Glo luminescence, 60 min. inhibition, % at 10 µM. hit rate 0.01% among 330,000;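 active = highest replicate inhibition of at least 50% and at least 75% of replicates reaching 50%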
# CASP6 VEID inh = human caspase-6 inhibitors, primary screen, biochemical, VEID-R110 fluorescence, single point, set 2 | P55212 | purified caspase-6, Z-VEID-R110 cleavage fluorescence | inhibition, % at 12.5 µM | hit rate 0.53% among 350,000 | AID 686996, 2013;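 active = mean inhibition across replicates at least about 35%, with every replicate also reaching that limit, limit read from the data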
# Target sequence (P55212 24-179 limits assumed): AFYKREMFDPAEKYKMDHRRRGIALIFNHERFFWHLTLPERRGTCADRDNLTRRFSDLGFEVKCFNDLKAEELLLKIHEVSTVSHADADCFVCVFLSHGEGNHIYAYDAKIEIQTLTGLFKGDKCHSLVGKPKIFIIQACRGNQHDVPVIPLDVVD
# Target sequence (P55212 194-293 limits assumed): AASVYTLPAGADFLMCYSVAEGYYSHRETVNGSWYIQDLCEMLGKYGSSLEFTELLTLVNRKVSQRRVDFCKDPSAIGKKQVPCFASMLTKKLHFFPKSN
# Mot1-301 SUMO = yeast Mot1-301 growth rescue at high temperature, primary screen, SUMOylation pathway inhibitor project, S. cerevisiae, ATP luminescence, 38.5C | S. cerevisiae Mot1-301 growth rescue; percent above DMSO median, 100 means doubled | growth rescue, % at 18.8 µM | hit rate 1% among 320,000 | AID 2716, 2010;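 active = every valid replicate shows activation above 250% relative to neutral control wells; inactive = the rest, any valid replicate at or below 250%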
# ALR inh = inhibitors of human ALR sulfhydryl oxidase, primary screen, biochemical, H2O2 detection, HRP-luminol luminescence, single point. inhibition, % (concentration not given with the values). hit rate 3.8% among 290,000. FAD-linked sulfhydryl oxidase ALR (Homo sapiens), P55789. AID 485317, 2010. purified ALR, DTT oxidation;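 active = mean replicate inhibition above about 79%, with every replicate also reaching it, limit read from the data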
# Target sequence (P55789 whole entry, looked up): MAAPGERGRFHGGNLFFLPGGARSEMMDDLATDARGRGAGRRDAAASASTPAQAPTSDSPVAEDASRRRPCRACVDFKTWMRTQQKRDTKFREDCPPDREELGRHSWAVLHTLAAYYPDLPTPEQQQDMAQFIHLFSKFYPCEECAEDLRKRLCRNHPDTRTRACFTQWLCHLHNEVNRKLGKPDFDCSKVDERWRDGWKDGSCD
# Hits are given with their value; n = inactive; u = inconclusive; x = no result shown. This is a sample that favours compounds with a hit; in the whole collection about 3.9% have one here.
SMILES,NSD2 HMT inh,N-glyco inh,CDK5 p35 inh,CASP6 VEID inh,Mot1-301 SUMO,ALR inh
CCCC#Cc1ccc2c(c1)O[C@@H](CN(C)Cc1cccnc1)[C@@H](C)CN([C@@H](C)CO)S2(=O)=O,x,x,x,n,x,x
COCCn1c(-c2ccco2)nc2nc3ccccc3nc21,n,n,n,x,n,x
O=C(CCNC(=O)c1ccco1)Nc1ccccc1,x,n,n,n,n,n
Oc1ccc(NC(=S)N=Nc2c(O)[nH]c3ccc(Br)cc23)cc1,x,n,n,n,x,x
O=C(Nc1ccccc1)C1CCN(S(=O)(=O)c2ccc3c(c2)OCCO3)CC1,n,n,n,36.5,n,n
CCCCCCCCCC(=O)NNC(=O)c1c(O)c2ccccc2n(CCC)c1=O,n,n,n,n,n,n
CCC1C(=O)N=C(SCC(=O)Nc2ccc(C(=O)OC)cc2)NC1=O (configuration not stated),n,n,n,n,n,99
O=c1cc(CO)oc(C(Nc2ccccn2)c2ccccc2F)c1O (configuration not stated),x,n,n,n,n,97
CSc1nnc(Cc2cc(=O)[nH]c(=O)[nH]2)n1-c1cccc(C)c1,n,x,n,x,352,n
Cc1onc(C(=O)Nc2sc3c(c2C#N)CCCC3)c1[N+](=O)[O-],n,n,n,n,n,89.7
Cc1noc(C)c1S(=O)(=O)Nc1ccc2c(c1)C(=O)N([C@@H](C)CO)C[C@@H](C)[C@H](CN(C)Cc1ccc(C(F)(F)F)cc1)OCCCC[C@@H](C)O2,x,x,x,n,x,x
CCCNC(=O)N[C@@H]1C=C[C@H](CC(=O)N2CCN(C)CC2)O[C@@H]1CO,x,x,x,n,x,x
Nc1c(C(=O)O)ccc2c1C(=O)c1ccccc1C2=O,n,n,n,n,n,n
CN(C)c1ccc(C=Nc2ccccc2)cc1,x,n,n,x,n,n
CCCN(C)C[C@H]1Oc2ncc(C#CCN(C)C)cc2C(=O)N([C@H](C)CO)C[C@@H]1C,x,x,x,n,x,x
Cc1n[nH]c(=S)n1/N=C/c1ccccc1,n,n,n,x,n,97
CCN(CC)c1ccc(-n2c(C)cc(C=O)c2C)cc1,n,n,n,x,n,98
O=C1CNC[C@@H]2[C@H](c3ccc(C4=CCCCC4)cc3)[C@@H](CO)N12,x,x,x,n,x,x
COc1ccc(OC)c(-c2c3cc(O)c(=O)cc-3oc3cc(O)c(O)cc23)c1,x,n,n,x,n,80
CCC(=O)Nc1ccc2c(c1)C(=O)N(C)[C@@H]1CC[C@H](CC(=O)NCCc3ccccc3)O[C@@H]1CO2,x,x,x,n,x,x
COC(=O)[C@H](Cc1ccccc1)NC(=O)N1CCN(c2ccccc2)CC1,n,n,n,n,n,85.4
Cc1cc(O)ccc1NC(=O)c1ccccc1,n,n,n,n,n,98.8
CCOc1ccc(S(=O)(=O)N2CCN(Cc3ccc4c(c3)OCO4)CC2)cc1Cl,n,n,n,n,386,n
COc1cc(Nc2c3c(nc4ccccc24)CCCC3)cc(OC)c1OC,n,u,n,n,n,98.4
Cc1ccc(C(=O)CSc2ncnc3ccccc23)o1,n,n,n,n,n,98.7
SMILES,NSD2 HMT inh,N-glyco inh,CDK5 p35 inh,CASP6 VEID inh,Mot1-301 SUMO,ALR inh
COC(=O)c1ccc(NC(=O)CSC2=NCCN2)cc1,n,n,n,x,n,99
COc1ccc(N2CCN(CC(=O)NC(C)c3ccccc3)CC2)cc1 (configuration not stated),n,n,n,n,n,95
COc1ccc(S(=O)(=O)Nc2cccc3c2O[C@@H](CN(C)Cc2ccncc2)[C@H](C)CN([C@@H](C)CO)C3=O)cc1,x,x,x,n,x,x
C[C@H](CO)N1C[C@H](C)[C@H](CN(C)C(=O)CCC(F)(F)F)OCc2ccccc2-c2c(n(C)c3ccccc23)C1=O,x,x,x,n,x,x
C#CC(C)(C)NC(=O)c1ccc(-c2ccccc2F)cc1,n,n,n,44,n,x
COc1ccc(NC(=O)N[C@H]2CC[C@H](CCNC(=O)c3ccccc3F)O[C@@H]2CO)cc1,x,x,x,n,x,x
O=C(C[C@H]1C=C[C@H](NC(=O)c2ccccn2)[C@H](CO)O1)NCc1cccc(F)c1,x,x,x,n,x,x
CC(=O)c1ccc(S(=O)(=O)NCC(=O)NC(c2nc3ccccc3[nH]2)C(C)C)cc1 (configuration not stated),n,n,n,n,n,98.6
CC(=O)Nc1ccc(N/C=C/C(=O)C(C)(C)C)cc1,n,n,n,x,n,n
Cc1nc(-c2ccc(O)c(O)c2)cs1,n,n,n,x,n,99
COc1cc2nc(CN(C)Cc3ccc(SC)cc3)[nH]c(=O)c2cc1OC,n,n,n,n,n,n
C=C1[C@H](C)CN[C@H]1CCO,x,n,n,43,x,x
C[C@@H]1CN([C@@H](C)CO)C(=O)Cc2cc(NS(=O)(=O)c3ccccc3)ccc2O[C@@H]1CN(C)Cc1ccc(C(=O)O)cc1,x,x,x,n,x,x
COc1ccc(-c2nc(CN3CCC(C(=O)NC4CCCC4)CC3)c(C)o2)cc1OC,n,n,x,n,n,n
Cc1c(OCc2nn[nH]n2)ccc2c3c(c(=O)oc12)CCC(C)C3 (configuration not stated),n,n,n,x,n,98
CCN(CC)c1ccc(/C=C/C(=O)C2C(=O)C=C(C)OC2=O)cc1 (configuration not stated),n,n,n,n,n,98.8
CCOC(=O)CSc1n[nH]c(NC(=O)c2cccc(C)c2)n1,n,n,n,x,n,97.2
Cc1ccc(Nc2c(-c3ccccc3O)nc3cnccn23)cc1,n,n,n,n,n,99
Fc1ccc(NC(=S)Nc2cccc3cnccc23)cc1,n,n,n,35.8,n,n
COCCNC(=O)CSCc1nc(-c2ccc(SC)cc2)oc1C,n,n,n,x,n,100
Cc1cc(C)c2c(=O)[nH]c(SCC(=O)c3ccc(C)c(C)c3)nc2n1,n,n,n,n,n,98
O=C(O)CN1C(=O)/C(=C\c2cn(-c3ccccc3)nc2-c2ccccc2)SC1=S,n,n,n,x,n,n
C/C(CCc1ccc2c(c1)OCO2)=N\NC(=S)NC(C)C,n,n,n,n,x,85
Cc1ccc(-c2nn(-c3ccccc3)cc2C=C2SC(=S)N(CCS(=O)(=O)O)C2=O)cc1,x,n,x,78.3,x,x
Brc1ccc(C2=Nn3c(nnc3-c3n[nH]c4c3CCC4)SC2)cc1,x,41.9,n,x,n,n
